A short description of experiment [1]: Nuclear factor erythroid 2-related factor 2/antioxidant responsive element (Nrf2/ARE) small molecule agonists: qHTS cell viability counter screen in human keratinocytes (AID 1919968; active = well fitted curve in the direction sought with a large enough effect in the repeat runs; an effect the other way counts as inactive or inconclusive; note: nearly all actives have a fitted effect of over 55% in size). The method, boiled down:
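After a 5 h attachment period, ARE-reporter keratinocytes were dosed with compounds in DMSO and then cultured 23 h at 37 C. Cell viability came from CellTiter-Fluor signal read after a further 1 h.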
A general note: qHTS replaces the single test concentration by a dilution series.

Experiment [2] addresses Gonadotropin-releasing hormone receptor (Homo sapiens) (UniProt P30968). The experiment in a line: Human gonadotropin-releasing hormone receptor (GnRHR) small molecule agonists, calcium flux assay in GnRHR-HEK293 cells (AID 1920063). Note: nearly all actives have a fitted effect of over 35% in size. The method, boiled down:
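We seeded human GnRHR-expressing HEK293 cells for 18 hours, loaded them with calcium dye for an hour at 37 C, added test compounds, and recorded fluorescence intensity kinetically for three minutes.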

Experiment [3] addresses KiSS-1 receptor (Homo sapiens) (UniProt Q969F8). The experiment in a line: Human kisspeptin (KISS1R) small molecule agonists, calcium flux assay in KISS1R-HEK293 cells (AID 1920064; active = well fitted curve in the direction sought with a large enough effect in the repeat runs; an effect the other way counts as inactive or inconclusive). The method, boiled down: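 Kinetic calcium assay, 1 s sampling over 3 min at Ex/Em 480/540, in HEK293 cells engineered with human KISS1R; compounds delivered in DMSO after 1 h dye loading.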
(In general: Calcium assays in cells follow changes in intracellular calcium, usually with a dye or a luminescent sensor.)

Experiment [4] in a line: G protein-coupled receptor (GPCR) small molecule agonists, calcium flux assay: HEK293 wild type cell line counter screen (AID 1920065). The method, boiled down: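 Calcium-sensitive dye, loaded 1 h at 37 C into cells cultured 18 h, reports compound-evoked calcium release as fluorescence (Ex/Em 480/540), measured over 3 min. Agonist mode; 15-point titrations, triplicate.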

Experiment [5] can be described thus: p53 small molecule agonists, cell-based qHTS assay with human liver microsomes (AID 1963577). The method, boiled down:
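Compounds act here after metabolic activation: human liver microsomes and NADPH, both at 0.5 mg/mL final, were co-added to p53RE-bla cells. Incubation ran 16 h at 37 C, followed by LiveBLAzer detection.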

Experiment [6] in a line: p53 small molecule agonists, cell-based qHTS assay with rat liver microsomes (AID 1963578). The method, boiled down: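 Read-out is beta-lactamase reporter fluorescence (LiveBLAzer, 2 h, room temperature, dark) in p53RE-bla cells treated 16 h at 37 C with compound, rat liver microsomes and NADPH, both 0.5 mg/mL final.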
Experiment [7] is described as follows: p53 small molecule agonists, cell-based qHTS assay with human liver microsomes: qHTS cell viability counter screen (AID 1963579). Note: nearly all actives have a fitted effect of over 45% in size. The method, boiled down:
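Cells carrying the p53 response-element beta-lactamase reporter are treated for 16 h at 37 C with test compounds in the presence of human liver microsomes and NADPH (both 0.5 mg/mL final); ATP-based CellTiter-Glo luminescence then reports viability.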

The nature of experiment [8]: p53 small molecule agonists, cell-based qHTS assay with rat liver microsomes: qHTS cell viability counter screen (AID 1963580). Note: nearly all actives have a fitted effect of over 45% in size. The method, boiled down:
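p53RE-bla HCT-116 cells (4,000/well) rested 5 h at 37 C, then given Tox21 compounds in DMSO with rat liver microsomes (0.5 mg/mL final) plus NADPH (0.5 mg/mL final) for 16 h at 37 C. Viability read by CellTiter-Glo luminescence after 30 min at room temperature.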

Experiment [9] is described as follows: p53 small molecule agonists, cell-based qHTS assay: qHTS cell viability counter screen (AID 1963581). Note: nearly all actives have a fitted effect of over 45% in size. The method, boiled down:
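Following 5 h attachment, HCT-116 p53RE-bla cells took up compound for 16 h at 37 C; the reporter was read with B/G FRET substrate (2 h RT), and viability then via CellTiter-Glo ATP luminescence.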

Experiment [10] is described as follows: p53 small molecule agonists, cell-based qHTS assay (AID 1963582; active = well fitted activation curve with a large enough effect in the signal ratio in the repeat runs, not every such curve was filed as active; the % refers to the signal ratio). The method, boiled down: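 In this cell-based concentration-response screen, a p53 response element drives beta-lactamase; cells received DMSO-borne compounds after 5 h culture and were incubated a further 16 h before FRET substrate development.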
Experiment [11] deals with 5-hydroxytryptamine receptor 2A (Homo sapiens) (UniProt P28223). The experiment in a line: 5-hydroxytryptamine receptor 2A (HTR2A) small molecule antagonists, cell-based qHTS assay (AID 1963586). Note: nearly all actives have a fitted effect of over 45% in size. Note: potency is the fitted concentration of half-maximal effect. The method, boiled down:
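Antagonist-mode intracellular calcium assay: DOI (4 nM) added after 5 min compound pre-incubation at room temperature to dye-loaded HTR2A-CHO cells. Fluorescence followed for 3 min, sampled every second.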

Experiment [12] has the same target. Put plainly: 5-hydroxytryptamine receptor 2A (HTR2A) small molecule agonists, cell-based qHTS assay (AID 1963587). Note: nearly all actives have a fitted effect of over 30% in size. Note: potency is the fitted concentration of half-maximal effect. The method, boiled down:
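HTR2A-CHO cells, plated 18 h at 37 C/5% CO2, dye-loaded 1 h at 37 C; compounds in DMSO added by pin tool (agonist mode). Intracellular calcium flux read as kinetic fluorescence on FDSS over 2 min at 1 s intervals.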

Experiment [13] deals with Muscarinic acetylcholine receptor M1 (Homo sapiens) (UniProt P11229). The experiment in a line: Cholinergic receptor muscarinic 1 (CHRM1) small molecule antagonists, cell-based qHTS assay (AID 1963588). Note: nearly all actives have a fitted effect of over 40% in size. Note: potency is the fitted concentration of half-maximal effect. The method, boiled down: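 CHRM1-CHO calcium-flux assay, antagonist mode. Cells were seeded 18 h, dye-loaded 1 h at 37 C and given compound for 5 min at RT, then acetylcholine was added at 50nM. FDSS fluorescence was read 3 min; 15 concentrations, three runs.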
Sequence of Muscarinic acetylcholine receptor M1 (Homo sapiens) (P11229 whole entry, looked up): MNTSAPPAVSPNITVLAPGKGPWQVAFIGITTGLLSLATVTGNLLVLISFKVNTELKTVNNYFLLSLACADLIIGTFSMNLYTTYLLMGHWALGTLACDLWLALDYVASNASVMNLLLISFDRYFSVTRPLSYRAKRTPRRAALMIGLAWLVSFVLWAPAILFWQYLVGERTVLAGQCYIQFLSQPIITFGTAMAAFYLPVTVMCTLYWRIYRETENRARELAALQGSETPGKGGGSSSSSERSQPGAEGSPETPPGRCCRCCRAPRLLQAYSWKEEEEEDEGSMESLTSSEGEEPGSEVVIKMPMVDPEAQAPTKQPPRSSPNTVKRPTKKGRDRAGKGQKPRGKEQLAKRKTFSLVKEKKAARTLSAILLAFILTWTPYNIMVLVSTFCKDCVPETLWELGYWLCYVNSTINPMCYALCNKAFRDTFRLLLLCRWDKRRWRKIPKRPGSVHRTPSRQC

Experiment [14] has the same target. Put plainly: Cholinergic receptor muscarinic 1 (CHRM1) small molecule agonists, cell-based qHTS assay (AID 1963589). Note: nearly all actives have a fitted effect of over 35% in size. The method, boiled down:
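Measures agonist-induced intracellular calcium rise. Stable human CHRM1 CHO line, 1 h dye load at 37 C, compounds from DMSO, kinetic fluorescence read.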

The nature of experiment [15]: cAMP Responsive Elements (CRE) small molecule agonists, cell-based qHTS assay (AID 1963590). The method, boiled down:
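A CRE-responsive beta-lactamase reporter in HEK 293T cells was used. Treatment ran 3 h at 37 C; detection used LiveBLAzer B/G FRET substrate for 2 h at room temperature.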

The nature of experiment [16]: cAMP Responsive Elements (CRE) small molecule antagonists, cell-based qHTS assay (AID 1963591; active = well fitted inhibition curve with a large enough effect in the signal ratio in the repeat runs, not every such curve was filed as active; the % refers to the signal ratio). The method, boiled down:
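HEK293T cells carrying a CRE-driven beta-lactamase reporter receive compound and NKH477 (0.25 uM final) for 3 h. Fluorescence from LiveBLAzer B/G FRET substrate is read after 2 h at room temperature.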

The target of experiment [17] is Beta-2 adrenergic receptor (Homo sapiens) (UniProt P07550). Put plainly: Adrenergic beta2 receptor (ADRB2) small molecule agonists, cell-based qHTS assay (AID 1963593).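 Note: CHO cells stably overexpressing human ADRB2.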 The method, boiled down:
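CHO cells stably over-expressing ADRB2 were plated overnight at 37C, then dosed with compounds plus a stimulation mix containing 100uM IBMX and 25uM Ro-20-1724 for 0.5hr at room temperature. cAMP was measured by HTRF competition, 1hr.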

For experiment [18], the target named is D(2) dopamine receptor (Homo sapiens) (UniProt P14416). Put plainly: Dopamine D2 receptor (DRD2) small molecule agonists, cell-based qHTS assay (AID 1963594). Note: nearly all actives have a fitted effect of over 35% in size. The method, boiled down: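 HEK293 cells stably expressing DRD2 were cultured 24 h at 37 C, then given Ro20-1724 (0.1 mM final) and compounds for 10 min at room temperature. NKH477 (200nM) was then added for 30 min. cAMP was read by HTRF.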
Sequence of D(2) dopamine receptor (Homo sapiens) (P14416 whole entry, looked up): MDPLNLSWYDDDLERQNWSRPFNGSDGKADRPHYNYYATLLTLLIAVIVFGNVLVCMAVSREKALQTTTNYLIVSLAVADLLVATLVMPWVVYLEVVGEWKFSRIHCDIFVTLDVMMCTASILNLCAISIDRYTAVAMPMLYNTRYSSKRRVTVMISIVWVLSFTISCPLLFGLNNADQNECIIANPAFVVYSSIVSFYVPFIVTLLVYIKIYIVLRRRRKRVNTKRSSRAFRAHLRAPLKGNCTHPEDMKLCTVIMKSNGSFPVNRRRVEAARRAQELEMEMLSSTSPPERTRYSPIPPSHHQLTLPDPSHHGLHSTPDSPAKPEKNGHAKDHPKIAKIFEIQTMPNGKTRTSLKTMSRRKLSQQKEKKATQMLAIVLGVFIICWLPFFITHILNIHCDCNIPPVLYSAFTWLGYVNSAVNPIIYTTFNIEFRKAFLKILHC

For experiment [19] the target is unchanged. The experiment in a line: Dopamine D2 receptor (DRD2) small molecule antagonists, cell-based qHTS assay (AID 1963595; active = well fitted inhibition curve with a large enough effect in the signal ratio in the repeat runs, with a control signal flat; the % refers to the signal ratio; note: potency is the fitted concentration of half-maximal effect). The method, boiled down: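 In this cell-based antagonist screen, compounds act for 10 min at room temperature before a 30 min challenge with 12 nM quinpirole and 200 nM NKH477. cAMP is quantified by HTRF competition in DRD2-HEK293 cells containing 0.1 mM Ro20-1724.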

The target of experiment [20] is Beta-2 adrenergic receptor (Homo sapiens) (UniProt P07550). Put plainly: Adrenergic beta2 receptor (ADRB2) small molecule antagonists, cell-based qHTS assay (AID 1963592). Note: series mostly up to about 92 µM; nearly all actives have a fitted effect of over 50% in size. The method, boiled down:
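Cells (CHO, stable ADRB2 overexpression) incubated 18-20hr at 37C; compounds added from DMSO; agonist mix (1nM isoproterenol, 100uM IBMX, 25uM Ro-20-1724) added; 0.5hr RT; d2-cAMP and anti-cAMP-cryptate added; 1hr RT; 665/615 nm read.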

Values without a mark were called inactive. Inconclusive results are not listed. The source made the active and inactive calls. Unless noted, calls come from the whole dose curve.

Sequence of Beta-2 adrenergic receptor (Homo sapiens) (P07550 whole entry, looked up): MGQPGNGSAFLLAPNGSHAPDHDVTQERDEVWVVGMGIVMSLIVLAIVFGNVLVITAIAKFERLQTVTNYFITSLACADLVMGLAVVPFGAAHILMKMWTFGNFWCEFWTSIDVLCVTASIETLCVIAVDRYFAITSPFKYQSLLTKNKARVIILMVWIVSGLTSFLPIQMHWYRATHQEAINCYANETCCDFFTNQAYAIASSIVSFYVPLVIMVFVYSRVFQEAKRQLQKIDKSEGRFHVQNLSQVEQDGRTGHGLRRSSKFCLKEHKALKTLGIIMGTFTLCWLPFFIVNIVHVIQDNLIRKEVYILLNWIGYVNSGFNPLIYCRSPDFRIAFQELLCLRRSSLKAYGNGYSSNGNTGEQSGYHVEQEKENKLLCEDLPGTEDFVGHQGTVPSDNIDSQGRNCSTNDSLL
Sequence of Gonadotropin-releasing hormone receptor (Homo sapiens) (P30968 whole entry, looked up): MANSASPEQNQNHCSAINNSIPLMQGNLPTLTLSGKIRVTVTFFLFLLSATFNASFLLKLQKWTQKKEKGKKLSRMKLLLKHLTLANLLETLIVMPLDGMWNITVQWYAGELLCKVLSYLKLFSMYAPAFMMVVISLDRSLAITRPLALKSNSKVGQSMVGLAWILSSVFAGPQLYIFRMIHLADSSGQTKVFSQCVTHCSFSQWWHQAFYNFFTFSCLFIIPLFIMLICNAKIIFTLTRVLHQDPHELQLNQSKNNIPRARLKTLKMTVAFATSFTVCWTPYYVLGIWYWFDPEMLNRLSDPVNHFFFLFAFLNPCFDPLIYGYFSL
Sequence of KiSS-1 receptor (Homo sapiens) (Q969F8 whole entry, looked up): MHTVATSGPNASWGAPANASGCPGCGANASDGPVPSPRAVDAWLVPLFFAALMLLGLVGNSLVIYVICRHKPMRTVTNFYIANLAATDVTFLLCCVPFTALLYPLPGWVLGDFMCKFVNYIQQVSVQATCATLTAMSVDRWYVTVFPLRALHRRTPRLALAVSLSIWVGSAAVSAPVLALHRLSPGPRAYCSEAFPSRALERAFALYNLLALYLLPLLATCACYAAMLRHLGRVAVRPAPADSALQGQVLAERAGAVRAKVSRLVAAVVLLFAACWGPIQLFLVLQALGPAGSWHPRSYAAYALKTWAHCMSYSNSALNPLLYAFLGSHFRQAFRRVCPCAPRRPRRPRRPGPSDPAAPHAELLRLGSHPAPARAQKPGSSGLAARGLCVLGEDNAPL
Sequence of 5-hydroxytryptamine receptor 2A (Homo sapiens) (P28223 whole entry, looked up): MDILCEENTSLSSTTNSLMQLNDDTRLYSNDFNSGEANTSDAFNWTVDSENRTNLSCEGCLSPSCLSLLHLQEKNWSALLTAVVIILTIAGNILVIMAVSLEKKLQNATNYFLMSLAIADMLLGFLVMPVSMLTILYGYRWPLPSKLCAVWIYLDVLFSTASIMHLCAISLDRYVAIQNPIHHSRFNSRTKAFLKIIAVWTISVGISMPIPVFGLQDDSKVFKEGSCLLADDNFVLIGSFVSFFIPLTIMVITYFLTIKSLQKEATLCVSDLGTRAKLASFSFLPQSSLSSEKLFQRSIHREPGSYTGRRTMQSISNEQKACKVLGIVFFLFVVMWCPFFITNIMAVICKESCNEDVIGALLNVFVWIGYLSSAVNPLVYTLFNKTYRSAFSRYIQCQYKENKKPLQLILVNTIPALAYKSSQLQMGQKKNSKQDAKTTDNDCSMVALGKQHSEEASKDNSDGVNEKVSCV

Take `BrCC(Br)C1CCC(Br)C(Br)C1` (configuration not stated): the Potency entry in experiment [1], in experiment [2], in [3], in experiment [4], in experiment [5] and in experiment [6] was “inactive” in each case. For the same compound, the Potency result in experiment [7], in experiment [8], in experiment [9], in experiment [10], in [11] and in [12] was “inactive” in each case. In addition, the Potency entry in [13], in experiment [14], in experiment [15], in [16], in [17] and in [18] was “inactive” in each case. For the same compound, the Potency entry in experiment [19] was “inactive”.
Regarding `CC(C)NCC(O)c1ccc(N)c(C#N)c1` (configuration not stated), the Potency result in experiment [1], in experiment [2], in [3], in experiment [4], in [5] and in experiment [6] was “inactive” in each case. The Potency result in [7], in experiment [8], in experiment [9], in experiment [10], in experiment [13] and in [14] was “inactive” each time. The Potency entry in experiment [16] and in [18] was “inactive” throughout. For the same compound, the Potency was 18.3 µM (active) in experiment [11] and 0.0047 µM (active) in [19].
For the compound `O=[N+]([O-])c1ccccc1CCl`, the Potency result in experiment [1], in [2], in experiment [3], in [4], in experiment [5] and in experiment [6] was “inactive” each time. Also, the Potency result in experiment [7], in [8], in [9], in [11], in [12] and in experiment [13] was “inactive” each time. Moreover, the Potency entry in experiment [14], in experiment [15], in [20], in experiment [18] and in experiment [19] was “inactive” each time.
In the case of `Clc1ccc2ccccc2c1`, the Potency result in experiment [1], in experiment [2], in experiment [3], in experiment [4], in experiment [5] and in experiment [6] was “inactive” in each case. Besides, the Potency entry in experiment [7], in [8], in experiment [9], in experiment [10], in experiment [13] and in experiment [14] was “inactive” throughout. For the same compound, the Potency entry in [15], in experiment [16], in experiment [20], in experiment [18] and in [19] was “inactive” throughout.
Take `O=c1[nH]c2ccccc2n1C1CCNCC1`: the Potency entry in experiment [1], in experiment [2], in experiment [3], in [4], in [5] and in experiment [6] was “inactive” in each case. The Potency entry in experiment [7], in [8], in experiment [9], in experiment [10], in experiment [11] and in experiment [12] was “inactive” each time. The Potency entry in experiment [13], in [14], in experiment [15], in [16], in experiment [18] and in experiment [19] was “inactive” in each case.
As to `Cn1sc(Cl)cc1=O`, the Potency result in [1], in experiment [2], in [3], in experiment [4], in [5] and in [6] was “inactive” throughout. Also, the Potency result in experiment [7], in [8], in [9], in experiment [10], in experiment [11] and in [13] was “inactive” throughout. Besides, the Potency entry in experiment [14], in experiment [15], in [16] and in [17] was “inactive” each time. Also, the Potency in experiment [12] is 54.9 µM (active).
In the case of `CC(Cl)(Cl)Cl`, the Potency entry in experiment [1], in experiment [2], in [3], in experiment [4], in [5] and in experiment [6] was “inactive” each time. Further, the Potency entry in experiment [7], in experiment [8], in [9], in experiment [10], in [15] and in experiment [20] was “inactive” each time. The Potency result in [18] and in [19] was “inactive” in each case.
Take `CCCC[N+]1(C)[C@@H]2CC(OC(=O)[C@H](CO)c3ccccc3)C[C@H]1[C@@H]1O[C@@H]12` (some centres not stated): the Potency entry in experiment [1], in experiment [2], in [3], in [4], in [5] and in experiment [6] was “inactive” throughout. The Potency entry in [7], in experiment [8], in experiment [9], in [10], in experiment [11] and in [14] was “inactive” each time. The Potency entry in experiment [15], in [16], in [20], in experiment [17], in experiment [18] and in [19] was “inactive” each time. Further, the Potency in experiment [13] was 3.65 µM (active).

(Values after PubChem BioAssay (Tox21).)
